# Source: PubChem BioAssay AID1159580 (chemical genetic matrix, 2015)
# The whole screen tested about 5,500 compounds, of which about 2,000 (36%) were called active. Not shown: some 18% with an inconclusive outcome. The list shows a part of the results. A number with no mark means an inactive call. Rule as the data show it: active = normalized growth mostly below about 0.91 (no sharp cut-off); inconclusive = no clear call, values can overlap the other calls; inactive = mostly above about 0.92.
# Experiment: chemical genetic growth profiling, strain panel (AID 1159580);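 also: tested at 20 µM; growth read once vehicle control cultures reached saturation at 30 °C; 1 = growth at the plate median or of vehicle wells; lower values mean less growth of the strain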
# Settings: growth OD
smiles,measurement,setting,value
C[C@]12CCC3c4ccc(OC(=O)CCC(=O)O)cc4CCC3C1CCC2=O (stereo partly specified),normalized growth,"S. cerevisiae deletion strains, locus YAL013W, strain DEP1, active compounds read low",0.981
same,normalized growth,"S. cerevisiae deletion strains, locus YBR021W, strain FUR4, active compounds read low",0.85
same,normalized growth,"S. cerevisiae deletion strains, locus YBR229C, strain ROT2, active compounds read low",1.01
same,normalized growth,"S. cerevisiae deletion strains, locus YCL029C, strain bik1, active compounds read low",0.97
same,normalized growth,"S. cerevisiae deletion strains, locus YDL035C, strain GPR1, active compounds read low",0.871
same,normalized growth,"S. cerevisiae deletion strains, locus YDL074C, strain BRE1, active compounds read low",0.872
same,normalized growth,"S. cerevisiae deletion strains, locus YDL101C, strain DUN1, active compounds read low",0.999
same,normalized growth,"S. cerevisiae deletion strains, locus YDL134C, strain PPH21, active compounds read low",1
same,normalized growth,"S. cerevisiae deletion strains, locus YDL185W, strain tfp1, active compounds read low",0.951
same,normalized growth,"S. cerevisiae deletion strains, locus YDL192W, strain arf1, active compounds read low",0.916 (active)
same,normalized growth,"S. cerevisiae deletion strains, locus YDR101C, strain arx1, active compounds read low",0.984
same,normalized growth,"S. cerevisiae deletion strains, locus YDR150W, strain NUM1, active compounds read low",0.998
same,normalized growth,"S. cerevisiae deletion strains, locus YDR162C, strain NBP2, active compounds read low",0.785 (active)
same,normalized growth,"S. cerevisiae deletion strains, locus YDR318W, strain mcm21, active compounds read low",0.926
same,normalized growth,"S. cerevisiae deletion strains, locus YDR388W, active compounds read low",0.98
same,normalized growth,"S. cerevisiae deletion strains, locus YDR502C, strain sam2, active compounds read low",0.933
same,normalized growth,"S. cerevisiae deletion strains, locus YEL061C, strain CIN8, active compounds read low",1
same,normalized growth,"S. cerevisiae deletion strains, locus YER110C, active compounds read low",0.965
same,normalized growth,"S. cerevisiae deletion strains, locus YER155C, strain BEM2, active compounds read low",1.01
same,normalized growth,"S. cerevisiae deletion strains, locus YER167W, strain BCK2, active compounds read low",0.944
same,normalized growth,"S. cerevisiae deletion strains, locus YGL078C, strain dbp3, active compounds read low",1
same,normalized growth,"S. cerevisiae deletion strains, locus YGL086W, strain mad1, active compounds read low",0.922 (active)
same,normalized growth,"S. cerevisiae deletion strains, locus YGL248W, strain PDE1, active compounds read low",1.01
same,normalized growth,"S. cerevisiae deletion strains, locus YGR078C, strain PAC10, active compounds read low",0.949
same,normalized growth,"S. cerevisiae deletion strains, locus YGR135W, strain pre9, active compounds read low",0.936
same,normalized growth,"S. cerevisiae deletion strains, locus YGR229C, strain SMI1, active compounds read low",1.03
same,normalized growth,"S. cerevisiae deletion strains, locus YGR252W, strain gcn5, active compounds read low",0.783
same,normalized growth,"S. cerevisiae deletion strains, locus YHR030C, strain SLT2, active compounds read low",1
same,normalized growth,"S. cerevisiae deletion strains, locus YHR079C, strain IRE1 (second series), active compounds read low",0.99
same,normalized growth,"S. cerevisiae deletion strains, locus YHR094C, strain hxt1, active compounds read low",0.993
same,normalized growth,"S. cerevisiae deletion strains, locus YHR129C, strain ARP1, active compounds read low",0.996
same,normalized growth,"S. cerevisiae deletion strains, locus YHR200W, strain rpn10, active compounds read low",0.955
same,normalized growth,"S. cerevisiae deletion strains, locus YIL066C, strain RNR3, active compounds read low",0.879
same,normalized growth,"S. cerevisiae deletion strains, locus YIL073C, strain SPO22, active compounds read low",0.806
same,normalized growth,"S. cerevisiae deletion strains, locus YIL125W, strain kgd1, active compounds read low",0.992
same,normalized growth,"S. cerevisiae deletion strains, locus YIR030C, strain dcg1, active compounds read low",0.996
same,normalized growth,"S. cerevisiae deletion strains, locus YJL095W, strain BCK1, active compounds read low",0.946
same,normalized growth,"S. cerevisiae deletion strains, locus YJL134W, strain LCB3, active compounds read low",1.01
same,normalized growth,"S. cerevisiae deletion strains, locus YJL168C, strain set2, active compounds read low",1
same,normalized growth,"S. cerevisiae deletion strains, locus YJL187C, strain SWE1 (second series), active compounds read low",0.974
same,normalized growth,"S. cerevisiae deletion strains, locus YJR043C, strain POL32, active compounds read low",0.911
same,normalized growth,"S. cerevisiae deletion strains, locus YJR075W, strain HOC1, active compounds read low",0.968
same,normalized growth,"S. cerevisiae deletion strains, locus YKL009W, strain mrt4, active compounds read low",0.884
same,normalized growth,"S. cerevisiae deletion strains, locus YKL068W, active compounds read low",1
same,normalized growth,"S. cerevisiae deletion strains, locus YKL085W, strain MDH1 (second series), active compounds read low",1.01
same,normalized growth,"S. cerevisiae deletion strains, locus YKL085W, strain MDH1, active compounds read low",1.01
same,normalized growth,"S. cerevisiae deletion strains, locus YKL190W, strain CNB1, active compounds read low",0.991
same,normalized growth,"S. cerevisiae deletion strains, locus YKR001C, strain vps1, active compounds read low",0.836 (active)
same,normalized growth,"S. cerevisiae deletion strains, locus YLR039C, strain RIC1, active compounds read low",0.578 (active)
same,normalized growth,"S. cerevisiae deletion strains, locus YLR058C, strain SHM2, active compounds read low",0.985
same,normalized growth,"S. cerevisiae deletion strains, locus YLR102C, strain apc9, active compounds read low",1.01
same,normalized growth,"S. cerevisiae deletion strains, locus YLR262C, strain YPT6, active compounds read low",0.559 (active)
same,normalized growth,"S. cerevisiae deletion strains, locus YLR268W, strain sec22, active compounds read low",0.976
same,normalized growth,"S. cerevisiae deletion strains, locus YLR330W, strain CHS5, active compounds read low",0.986
same,normalized growth,"S. cerevisiae deletion strains, locus YLR342W, strain FKS1 (second series), active compounds read low",0.81
same,normalized growth,"S. cerevisiae deletion strains, locus YLR371W, strain rom2, active compounds read low",0.97
same,normalized growth,"S. cerevisiae deletion strains, locus YLR418C, strain cdc73, active compounds read low",0.914
same,normalized growth,"S. cerevisiae deletion strains, locus YML016C, strain PPZ1, active compounds read low",0.985
same,normalized growth,"S. cerevisiae deletion strains, locus YML032C, strain rad52, active compounds read low",0.903 (active)
same,normalized growth,"S. cerevisiae deletion strains, locus YML124C, strain tub3, active compounds read low",1
same,normalized growth,"S. cerevisiae deletion strains, locus YMR078C, strain ctf18, active compounds read low",0.965
same,normalized growth,"S. cerevisiae deletion strains, locus YMR223W, strain ubp8, active compounds read low",0.914
same,normalized growth,"S. cerevisiae deletion strains, locus YMR263W, strain SAP30, active compounds read low",0.971
same,normalized growth,"S. cerevisiae deletion strains, locus YMR307W, strain GAS1, active compounds read low",0.91
same,normalized growth,"S. cerevisiae deletion strains, locus YNL067W, strain RPL9B, active compounds read low",0.944
same,normalized growth,"S. cerevisiae deletion strains, locus YNL128W, strain TEP1, active compounds read low",0.995
same,normalized growth,"S. cerevisiae deletion strains, locus YNL153C, strain GIM3, active compounds read low",1
same,normalized growth,"S. cerevisiae deletion strains, locus YNL233W, strain BNI4, active compounds read low",0.989
same,normalized growth,"S. cerevisiae deletion strains, locus YNL250W, strain rad50, active compounds read low",0.952
same,normalized growth,"S. cerevisiae deletion strains, locus YNL271C, strain bni1, active compounds read low",0.964
same,normalized growth,"S. cerevisiae deletion strains, locus YNL298W, strain CLA4, active compounds read low",0.886 (active)
same,normalized growth,"S. cerevisiae deletion strains, locus YNL307C, strain MCK1, active compounds read low",0.765 (active)
same,normalized growth,"S. cerevisiae deletion strains, locus YNL322C, strain KRE1, active compounds read low",0.992
same,normalized growth,"S. cerevisiae deletion strains, locus YNR052C, strain pop2, active compounds read low",0.873 (active)
same,normalized growth,"S. cerevisiae deletion strains, locus YOL006C, strain TOP1, active compounds read low",0.787
same,normalized growth,"S. cerevisiae deletion strains, locus YOL012C, strain htz1",1.6
same,normalized growth,"S. cerevisiae deletion strains, locus YOL147C, strain pex11, active compounds read low",0.978
same,normalized growth,"S. cerevisiae deletion strains, locus YOR061W, strain CKA2, active compounds read low",0.993
same,normalized growth,"S. cerevisiae deletion strains, locus YOR069W, strain VPS5, active compounds read low",1
same,normalized growth,"S. cerevisiae deletion strains, locus YOR136W, strain idh2, active compounds read low",0.995
same,normalized growth,"S. cerevisiae deletion strains, locus YOR144C, strain elg1, active compounds read low",0.986
same,normalized growth,"S. cerevisiae deletion strains, locus YOR184W, strain ser1, active compounds read low",0.675 (active)
same,normalized growth,"S. cerevisiae deletion strains, locus YOR316C, strain cot1, active compounds read low",0.997
same,normalized growth,"S. cerevisiae deletion strains, locus YPL055C, strain LGE1, active compounds read low",0.874
same,normalized growth,"S. cerevisiae deletion strains, locus YPL241C, strain CIN2, active compounds read low",1
same,normalized growth,"S. cerevisiae deletion strains, locus YPR119W, strain clb2, active compounds read low",1.01
same,normalized growth,"S. cerevisiae deletion strains, locus YPR141C, strain kar3, active compounds read low",0.997
same,normalized growth,"S. cerevisiae deletion strains, locus YPR163C, strain tif3, active compounds read low",0.961
same,normalized growth,"S. cerevisiae deletion strains, locus YPR167C, strain met16, active compounds read low",0.998
same,normalized growth,"S. cerevisiae deletion strains, strain wtn01, active compounds read low",0.929
same,normalized growth,"S. cerevisiae strains, strain wild type, active compounds read low",0.95
